Measured values reported in PubChem BioAssay (NCATS).
Results filed as inconclusive are left out. Calls of active or inactive are those of the source. Unless noted, calls follow the shape of the dose curve; as a rule, active = well fitted curve in the direction sought with a large enough effect; inconclusive = small, poorly fitted or top-dose-only effect, or another doubt; inactive = no such curve, though single readings can be large; an effect the other way counts as inactive or inconclusive.

Tests used:
[1] = molecular target: Cytochrome P450 2C9 (Homo sapiens) (UniProt P11712); experiment: Cytochrome P450 family 2 subfamily C member 9 (CYP2C9) small molecule antagonists: luciferase biochemical (cell-free) qHTS assay (AID 1645842; active = well fitted curve in the direction sought with a large enough effect in the repeat runs; an effect the other way counts as inactive or inconclusive; also: nearly all actives have a fitted effect of over 55% in size; also: potency is read from the fitted curve at half-maximal effect; as to activity change, negative = inhibition: % is scaled to controls: 0 for no effect and ±100 for the full control effect)
Cytochrome P450 2C9 (Homo sapiens), sequence (P11712 whole entry, looked up): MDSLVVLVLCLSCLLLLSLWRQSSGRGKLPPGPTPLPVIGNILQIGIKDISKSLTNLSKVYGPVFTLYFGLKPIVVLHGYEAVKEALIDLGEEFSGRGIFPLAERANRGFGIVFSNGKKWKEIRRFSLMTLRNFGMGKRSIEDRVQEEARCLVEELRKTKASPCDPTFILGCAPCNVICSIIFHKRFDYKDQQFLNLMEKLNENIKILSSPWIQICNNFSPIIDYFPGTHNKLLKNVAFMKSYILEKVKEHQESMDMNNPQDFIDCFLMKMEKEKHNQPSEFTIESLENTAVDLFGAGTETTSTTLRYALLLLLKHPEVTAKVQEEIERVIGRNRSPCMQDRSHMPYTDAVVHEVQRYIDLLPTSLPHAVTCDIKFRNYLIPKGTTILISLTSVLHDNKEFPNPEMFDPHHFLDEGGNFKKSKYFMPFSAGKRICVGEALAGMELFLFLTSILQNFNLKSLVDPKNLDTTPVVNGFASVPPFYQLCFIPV
Method in brief: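 P450-Glo CYP2C9 system: proluciferin substrate with enzyme in mix containing 0.4% BSA, 10 min at room temperature, then NADPH regeneration solution added and incubated 1 h at 37C. Detection reagent stopped reaction; luminescence read after 20 min as RLU.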

[2] = molecular target: Catechol O-methyltransferase (Homo sapiens) (UniProt P21964); experiment: Confirmatory Screen for Target Class Profiling of Small Molecule Inhibitors of Methyltransferases (AID 1745852; calls by dose curve; as to activity change, negative = inhibition: % is scaled to controls: 0 for no effect and ±100 for the full control effect); details: MTase-Glo luminescence, SAH detection, recombinant enzyme; measured here: COMT max response; stronger effect = lower value
Catechol O-methyltransferase (Homo sapiens), sequence (P21964 whole entry, looked up): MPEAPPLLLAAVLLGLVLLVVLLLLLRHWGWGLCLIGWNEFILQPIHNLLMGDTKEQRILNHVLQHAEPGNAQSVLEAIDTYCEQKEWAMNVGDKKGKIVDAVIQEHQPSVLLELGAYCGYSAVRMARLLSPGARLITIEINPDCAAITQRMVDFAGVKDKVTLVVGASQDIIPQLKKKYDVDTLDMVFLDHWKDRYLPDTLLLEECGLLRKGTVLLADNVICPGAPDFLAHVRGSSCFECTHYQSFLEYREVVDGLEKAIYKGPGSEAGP

[3] = molecular target: Guanidinoacetate N-methyltransferase (Homo sapiens) (UniProt Q14353); experiment: as above; details: activity change, negative = inhibition: at 57.3 µM (top of the series) unless noted
[4] = molecular target: Nicotinamide N-methyltransferase (Homo sapiens) (UniProt P40261); experiment: as above; details: MTase-Glo luminescence, SAH detection, recombinant enzyme; measured here: NNMT max response; stronger effect = lower value
Nicotinamide N-methyltransferase (Homo sapiens), sequence (P40261 whole entry, looked up): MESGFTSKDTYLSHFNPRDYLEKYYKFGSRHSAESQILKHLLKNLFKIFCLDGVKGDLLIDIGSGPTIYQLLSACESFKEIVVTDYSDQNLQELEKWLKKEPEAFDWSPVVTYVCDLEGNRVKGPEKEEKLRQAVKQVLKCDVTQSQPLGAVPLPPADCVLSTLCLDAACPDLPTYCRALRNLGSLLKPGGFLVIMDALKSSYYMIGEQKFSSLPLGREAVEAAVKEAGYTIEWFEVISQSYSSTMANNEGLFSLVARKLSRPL

[5] = molecular target: Phenylethanolamine N-methyltransferase (Homo sapiens) (UniProt P11086); experiment: as above; details: MTase-Glo luminescence, SAH detection, recombinant enzyme; measured here: PNMT max response; stronger effect = lower value
Phenylethanolamine N-methyltransferase (Homo sapiens), sequence (P11086 whole entry, looked up): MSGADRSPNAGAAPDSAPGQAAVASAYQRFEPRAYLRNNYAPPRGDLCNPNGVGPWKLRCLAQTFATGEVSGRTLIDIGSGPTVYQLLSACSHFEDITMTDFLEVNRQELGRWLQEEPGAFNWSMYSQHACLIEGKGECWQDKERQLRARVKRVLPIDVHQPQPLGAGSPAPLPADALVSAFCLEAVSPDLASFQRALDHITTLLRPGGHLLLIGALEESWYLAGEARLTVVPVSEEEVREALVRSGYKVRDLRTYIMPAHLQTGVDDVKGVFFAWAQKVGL

[6] = Primary fluorescence-based thiol-reactive (MSTI) qHTS assay for identification of artifact compounds. (AID 1845221);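 also: thiol-reactive compounds lower the probe fluorescence signal; nearly all actives have a fitted effect of over 65% in size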
Method in brief: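 One-hour, room-temperature, dark incubation of compound with 4 uM MSTI in PBS (pH 7.4, 2% DMSO) precedes a fluorescence read at 525 nm excitation, 598 nm emission; Hill-equation fitting yields concentration-response values.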

CAOV3 = experiment: Primary qHTS to identify gynecologic anti-cancer compounds using libraries of approved drugs and bioactive compounds (AID 1345084); details: Gynecologic cancer cell panel viability, ATPlite luminescence, 48 h; series mostly up to 57.5 µM; also: nearly all actives have a fitted effect of over 55% in size; also: potency is read from the fitted curve at half-maximal effect
Method in brief: (§1)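 In this quantitative HTS, cell killing is estimated from loss of ATP-dependent luciferase light. Cells see five compound concentrations over a 48 h exposure.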

SKOV3 = experiment: as above; details: Gynecologic cancer cell panel viability, ATPlite luminescence, 48 h; series mostly up to 57.5 µM
Method in brief: as §1

[7] = P-glycoprotein substrates identified in KB-8-5-11 adenocarcinoma cell line, qHTS therapeutic library screen (AID 1346987); also: potency is read from the fitted curve at half-maximal effect; nearly all actives have a fitted effect of over 65% in size
Method in brief: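 Compounds are pinned in dose-response onto KB-8-5-11 cells (500 cells/well, colchicine-free medium) and left 72 h at 37 degree C. CellTiter-Glo luminescence then yields AC50 values.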

[8] = molecular target: Cytochrome P450 2D6 (Homo sapiens) (UniProt P10635); experiment: Cytochrome P450 family 2 subfamily D member 6 (CYP2D6) small molecule antagonists: luciferase biochemical (cell-free) qHTS assay (AID 1645840; active = well fitted curve in the direction sought with a large enough effect in the repeat runs; an effect the other way counts as inactive or inconclusive; also: nearly all actives have a fitted effect of over 55% in size; also: potency is read from the fitted curve at half-maximal effect; as to activity change, negative = inhibition: % is scaled to controls: 0 for no effect and ±100 for the full control effect)
Cytochrome P450 2D6 (Homo sapiens), sequence (P10635 whole entry, looked up): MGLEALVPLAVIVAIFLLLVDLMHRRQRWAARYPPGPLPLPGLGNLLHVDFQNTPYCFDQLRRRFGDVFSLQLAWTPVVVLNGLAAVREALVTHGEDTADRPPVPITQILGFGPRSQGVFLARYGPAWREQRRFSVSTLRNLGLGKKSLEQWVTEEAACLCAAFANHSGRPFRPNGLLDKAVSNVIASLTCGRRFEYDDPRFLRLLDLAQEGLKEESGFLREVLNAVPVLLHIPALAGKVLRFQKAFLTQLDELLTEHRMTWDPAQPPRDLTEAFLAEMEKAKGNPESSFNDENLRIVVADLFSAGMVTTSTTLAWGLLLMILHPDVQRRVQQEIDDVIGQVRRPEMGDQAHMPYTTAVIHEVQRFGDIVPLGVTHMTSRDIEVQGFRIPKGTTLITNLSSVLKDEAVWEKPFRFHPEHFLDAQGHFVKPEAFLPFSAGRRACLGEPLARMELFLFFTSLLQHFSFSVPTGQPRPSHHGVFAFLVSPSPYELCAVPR
Method in brief: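 P450-Glo CYP2D6 system: proluciferin substrate converted by enzyme to luciferin, read by luminescence proportional to activity. Enzyme-substrate mix with compound 10 min at room temperature, then NADPH regeneration 1 h before detection reagent.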

[9] = qHTS to identify inhibitors of the type 1 interferon - major histocompatibility complex class I in skeletal muscle: primary screen against the NCATS Mechanism Interrogation Plate v5.0 (MIPE) Libary (AID 1347411); also: potency is read from the fitted curve at half-maximal effect; nearly all actives have a fitted effect of over 65% in size
Method in brief: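 Luminescence from CRISPR HiBit-tagged endogenous HLA-B in human myoblasts reported MHC class I level after 24 h of IFN-beta (4 ng/ml) plus compound. Compounds ran as 11-point 1:3 series, top 46 uM final.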

[10] = qHTS drug screen for cell cycle checkpoint inhibitors in PARPi-resistant BRCA-mutant ovarian cancer cell lines. (AID 1963452; calls by dose curve); details: PEO1/OlaR viability, CellTiter-Glo luminescence, 96 h, stronger effect = lower value
Method in brief: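 PEO1, PEO4 and PEO1/OlaR ovarian cancer cells, 600 per well, exposed 96 h at 37C to a dilution series. Viability read by CellTiter-Glo luminescence, normalized to DMSO and empty wells; activity summarized as Z-AUC.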

## COc1ccc(-c2nc(-c3cc(C(F)(F)F)cc(C(F)(F)F)c3)n(Cc3ccc(C(N)=O)cc3)c2-c2ccc(OC)cc2)cc1
[1]
  Potency: 5.35 µM (active)
[2]
  activity: 0.0984%
[3]
  activity change, negative = inhibition: -0.694%
[4]
  activity: -7.68%
[5]
  activity: -1.33%
[6]
  Potency: inactive
CAOV3
  Potency: inactive
SKOV3
  Potency: inactive

## CC(C)n1cnc2c(Nc3cccc(Cl)c3)nc(NCCO)nc21
[7]
  Potency: 14.6 µM (active)
[8]
  Potency: 16.9 µM (active)
[1]
  Potency: 9.52 µM (active)

## COc1ccc2c(c1)CN(C(=O)CCN1CCC(Cc3ccccc3)CC1)CCS2
[7]
  Potency: 6.32 µM (active)
[8]
  Potency: 0.536 µM (active)

## c1ccc(-c2cnc(Nc3ccc(OCCN4CCCC4)cc3)s2)cc1
[7]
  Potency: 16.4 µM (active)
[8]
  Potency: 10.7 µM (active)
CAOV3
  Potency: inactive
SKOV3
  Potency: 35.5 µM (active)

## CNc1nc(-c2ccc3c(N)n[nH]c3c2)cc(N2CC(C(=O)NC3CCCCC3)CCC2C)n1 (stereo unspecified)
[8]
  Potency: 23.9 µM (active)
[1]
  Potency: 2.13 µM (active)

## COc1cc2nc(-c3cc(F)ccc3O)nc(N[C@@H]3CNC[C@H]3C(C)(C)O)c2cc1OC
[9]
  Potency: 3.7 µM (active)
[8]
  Potency: 19 µM (active)
[1]
  Potency: inactive
[6]
  Potency: inactive
[10]
  Z-AUC: -0.315 (inactive)
[10]; measured here: PEO1 parental Z-AUC
  Z-AUC: -0.378
[10]; measured here: PEO4 Z-AUC
  Z-AUC: -0.09
SKOV3
  Potency: inactive

## COc1ccc(C2(CNC(=O)[C@](C)(Cc3c[nH]c4ccccc34)NC(=O)Nc3ccc([N+](=O)[O-])cc3)CCCCC2)nc1
[8]
  Potency: 3.01 µM (active)
[1]
  Potency: 2.68 µM (active)
[6]
  Potency: inactive
CAOV3
  Potency: inactive

## CCN(CC)Cc1cccc(/C=C/c2nc3ccc(F)cc3c(=O)n2-c2ccccc2Cl)n1
[1]
  Potency: 19 µM (active)
CAOV3
  Potency: inactive
SKOV3
  Potency: 20 µM (active)

## CCCCc1nc(C)c(CC(=S)N(C)C)c(=O)n1Cc1ccc(-c2ccccc2-c2nn[nH]n2)cc1
[8]
  Potency: inactive
[1]
  Potency: 9.52 µM (active)
CAOV3
  Potency: inactive

## CNc1cc(OC)c(C(=O)N[C@@H]2CCN(Cc3ccccc3)[C@@H]2C)cc1Cl
[8]
  Potency: 0.107 µM (active)
[1]
  Potency: 8.49 µM (active)
[6]
  Potency: inactive
CAOV3
  Potency: inactive
SKOV3
  Potency: inactive

## COc1ccc2c3ccnc4ccc(=O)n(c2c1)c43
[6]
  Potency: inactive
CAOV3
  Potency: inactive

## CC(C)c1ccc(NC(=O)C(c2ccccc2)N(C)C(=O)Cc2c[nH]c3ccccc23)cc1 (stereo unspecified)
[8]
  Potency: 10.7 µM (active)
[1]
  Potency: 2.39 µM (active)
[6]
  Potency: inactive
SKOV3
  Potency: inactive

## C[C@@H](O[C@H]1OCCN(Cc2n[nH]nc2CN(C)C)[C@H]1c1ccc(F)cc1)c1cc(C(F)(F)F)cc(C(F)(F)F)c1
[8]
  Potency: 15.1 µM (active)
[1]
  Potency: 15.1 µM (active)
SKOV3
  Potency: inactive
